hcDAF12 agonist: activators of H. contortus DAF-12 nuclear receptor; HEK293 hcDAF-12 lit1-tk-luc reporter, luminescence; 0% DMSO, 100% Δ7-dafachronic acid; activation, % at 6.8 µM; actives 1.4% (n = 370,000);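 active = activation above the mean of all tested compounds plus 3 SD, cut at about 5.5% in these data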
SMARCA2 act: increases SMARCA2 function in MMTV reporter cells; MG213 cells, MMTV-luciferase reporter, dexamethasone, overnight; activation, % at 9.1 µM; actives 1% (n = 370,000); in the data active = activation above about 7.8%
DAX1 inh-1: NR0B1 (DAX1) inhibition; inhibition, % at 6.75 µM; P51843; HEK293 Gal4-DAX1 luciferase reporter, luminescence; AID 504766; actives 0.99% (n = 340,000);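 active = inhibition above the mean over all tested compounds plus 3 SD, cut at about 4.2% in these data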;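 also: inhibition shows as a rise in luminescence from relieved DAX1 repression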
DAX1 inh-2: inhibitors of DAX1 repression of SF-1 activated StAR promoter | HEK293T StAR-luciferase reporter, SF-1/DAX-1 repression relief | inhibition, % at 6.8 µM | actives 1.1% (n = 370,000) | AID 652010;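 active = inhibition above the mean over all tested compounds plus 3 SD, cut at about 3.6% in these data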;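 also: higher inhibition means more luminescence from relief of DAX-1 repression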
hgDAF12 agonist: hgDAF-12 agonism, primary luciferase screen; HEK293 GAL4-hgDAF12 UAS-luciferase reporter, agonist luminescence; normalized to butyrate control; activation, % at 6.8 µM; actives 1.8% (n = 370,000); AID 687014;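 active = activation above a cutoff set at the mean of all screened compounds plus 3 SD, cut at about 10% in these data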
ssDAF-12 act: S. stercoralis DAF-12 activation, primary screen | actives 1% (n = 370,000) | HEK293 ssDAF-12/GRIP1 lit1-tk-luc reporter, luminescence; % of 3 µM dafachronic acid response | activation, % at 6.8 µM;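 active = activation above the mean over all tested compounds plus 3 SD, cut at about 0.9% in these data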
DAX1 inh confirm: NR0B1 (human) inhibition, confirmation; shares compounds with DAX1 inh-2; HEK293T StAR-promoter luciferase reporter, SF-1/DAX-1 repression; inhibition, % at 6.8 µM; actives 87% (n = 2,400);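 active = inhibition above the average of every tested compound plus 3 SD, cut at about 3.8% in these data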;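 also: active compounds raise luminescence by relieving repression of the StAR reporter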
Target sequence (P51843 whole entry, looked up): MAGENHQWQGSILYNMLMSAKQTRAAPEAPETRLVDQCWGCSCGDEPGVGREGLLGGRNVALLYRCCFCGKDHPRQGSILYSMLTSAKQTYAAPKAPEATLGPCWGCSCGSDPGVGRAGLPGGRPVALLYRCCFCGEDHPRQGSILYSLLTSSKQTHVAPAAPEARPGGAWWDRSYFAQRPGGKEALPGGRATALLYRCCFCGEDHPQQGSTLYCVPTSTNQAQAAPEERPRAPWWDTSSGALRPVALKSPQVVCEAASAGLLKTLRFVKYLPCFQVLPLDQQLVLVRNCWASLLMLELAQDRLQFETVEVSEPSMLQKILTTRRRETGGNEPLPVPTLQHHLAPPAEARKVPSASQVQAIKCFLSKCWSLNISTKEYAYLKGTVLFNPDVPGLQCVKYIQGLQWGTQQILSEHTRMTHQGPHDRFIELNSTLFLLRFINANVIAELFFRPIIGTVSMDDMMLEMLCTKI
SF1 mutant ctr: nonselective inhibitor or artifact in SF-1 mutant DAX1 counter-screen; HEK293 StAR-luciferase, SF-1 AF2 mutant, luminescence; shares compounds with DAX1 inh-2; actives 78% (n = 2,400); inhibition, % at 6.8 µM;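 active = inhibition above the mean of all tested compounds plus 3 SD, cut at about 3% in these data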
Numbers stand for hits; i = inactive; nt = no result shown. Rows were chosen to be rich in hits. Some 4.8% of all compounds tested hit in one or more screens of this group.

SMILES	hcDAF12 agonist	SMARCA2 act	DAX1 inh-1	DAX1 inh-2	hgDAF12 agonist	ssDAF-12 act	DAX1 inh confirm	SF1 mutant ctr
C[C@H]1CN([C@@H](C)CO)C(=O)c2cc(-c3ccccc3F)cnc2O[C@@H]1CN(C)C(=O)NC1CCCCC1	i	i	i	i	i	i	nt	nt
COCCn1c(C)cc(C(=O)CN2C(=O)NC3(CCCCCC3)C2=O)c1C	i	i	i	6.8	i	i	4.5	i
COc1ccccc1-c1nnc2n1N=C(c1ccc3c(c1)OCO3)CS2	i	i	nt	4.7	i	i	10.9	i
Cc1cc(S(=O)(=O)N2CCCOC2CNC(=O)C(=O)NCc2ccco2)ccc1F (stereo not drawn)	i	i	i	i	i	i	nt	nt
O=C(Nc1ccccc1)c1ccc(NC(=O)C2CC2)cc1	i	i	i	6.5	i	i	7.7	5.2
COc1ccc(NC(=O)CCC(=O)c2cccs2)c(OC)c1	nt	nt	i	nt	nt	nt	nt	nt
CCCNC(=O)c1noc2c1CCc1ccccc1-2	i	i	i	4.5	i	i	i	3.0
Cc1ccc(CNC(=S)N2CCOCC2)cc1	i	i	i	i	i	i	nt	nt
N/C(=N\OC(=O)c1cccc(C(F)(F)F)c1)c1cnccn1	i	i	i	5.2	11.0	i	7.3	5.9
O=C(Cc1ccc(F)cc1)Nc1nccs1	i	i	i	i	i	i	nt	nt
COc1cc2c(O)c3c(c(-c4ccc5c(c4)OCO5)c2cc1OC)C(=O)OC3	i	i	i	6.6	i	i	15	i
COc1ccc(OC)c(-c2nnc3n2N=C(c2ccc(OC)c(OC4CCOC4)c2)CS3)c1 (stereo not drawn)	i	i	i	4.9	i	i	19.4	i
Nc1ccc(CSc2ccc(Cl)cc2)c(Cl)c1	i	i	i	7.3	11.0	i	12.6	7.6
CC(Nc1nc(-c2ccccc2)nc2ccccc12)c1ccccc1 (stereo not drawn)	i	i	i	4.7	i	i	7.3	i
O=C(Nc1nnc(SCc2ccccc2F)s1)c1ccco1	i	i	i	i	i	i	nt	nt
CNc1cc(-c2ccc(OC)c(OC)c2)ncn1	i	i	nt	5.3	12	i	9.5	4.8
Cc1ccc(NC(=O)Cn2c(=O)n(Cc3ccco3)c(=O)c3ccccc32)c(C)c1	i	i	i	i	i	i	nt	nt
C#CCN1C=CC(=O)[C@@H](O)[C@H]1c1ccccc1Br	i	i	i	i	i	i	nt	nt
CCOC(=O)c1sc(NC(=O)CSc2nccn2C)nc1C	i	i	i	5.7	i	i	6.8	4.8
Cc1ccc(Cc2c(-c3ccc(Cl)cc3)nc3ccc(Br)cn23)cc1	i	i	i	i	i	i	nt	nt
CCC1CCCCN1C(=O)/C=C/c1ccc2c(c1)OCO2 (stereo not drawn)	i	i	i	i	i	i	nt	nt
Cc1ccc(F)cc1NC(=O)/C=C/c1ccc(S(=O)(=O)N2CCOCC2)cc1	i	i	i	i	i	i	nt	nt
CN[C@H]1CCc2cc(OC)c(OC)c(OC)c2-c2ccc(OC)c(=O)cc21	i	i	i	6.8	i	i	19.4	i
O=C(CNC(=O)c1cccs1)c1ccc(F)cc1	i	i	i	4.7	13	i	16	6.9
Cc1cc(C)c(C(=O)Nc2ccc3c(c2)OCCO3)c(C)c1	i	i	i	i	i	i	nt	nt
SMILES	hcDAF12 agonist	SMARCA2 act	DAX1 inh-1	DAX1 inh-2	hgDAF12 agonist	ssDAF-12 act	DAX1 inh confirm	SF1 mutant ctr
O=C(NC1CCCCC1)c1ccc(-c2cccc([N+](=O)[O-])c2)o1	i	i	i	7.9	i	i	10.9	4.1
CCC(=O)N1CCCC1(C)C(=O)Nc1cccc(Oc2ccccc2)c1 (stereo not drawn)	i	i	nt	i	i	i	nt	nt
Cc1ccc(N=Nc2cc(C)ccc2O)c(C)c1	i	i	i	i	i	i	nt	nt
O=C(Nc1ccc(CSc2ccccc2)cc1)c1ccco1	i	i	i	5.5	12.7	i	8.4	5.5
Fc1cccc(F)c1CSc1nc2ccccc2[nH]1	i	i	i	5.1	12	i	16	7.8
CCOCCCn1c(SCc2nc3ccccc3s2)nc2ccccc2c1=O	i	i	i	i	i	i	nt	nt
Cc1ccc(C)c(Cn2nnc(C(=O)Nc3ccc4c(c3)OCCO4)c2N)c1	i	i	i	4.6	i	i	i	3.6
O=C(NCCN1CCC(n2c(=O)[nH]c3ccccc32)CC1)c1cccc(F)c1	i	i	nt	i	i	i	nt	nt
Cc1ccc(NC(=O)c2ncn(CC(=O)N3CCN(c4ccccn4)CC3)n2)cc1C	i	i	i	i	i	i	nt	nt
O=C(Nc1ncccc1O)c1ccc(Cl)c(S(=O)(=O)N2CCCCCC2)c1	i	i	i	i	i	i	nt	nt
O=C(CSc1nnc(Cc2ccccc2)o1)c1ccc(F)cc1	i	i	i	i	i	i	nt	nt
CC(C)c1ccc(C(CC(=O)O)N2Cc3ccccc3C2=O)cc1 (stereo not drawn)	i	i	i	i	i	i	nt	nt
CCC(C(=O)OCC(=O)Nc1ccc2[nH]c(=O)[nH]c2c1)c1ccccc1 (stereo not drawn)	i	i	i	i	i	i	nt	nt
Nc1nc2c(C(=O)N3CCCC3)nnn2c2ccccc12	i	i	nt	4.7	10.9	i	9.2	4.8
CCN(C(=O)COC(=O)/C=C/c1c(C)nn(Cc2ccc(C)cc2)c1C)C1CCS(=O)(=O)C1 (stereo not drawn)	i	i	i	i	i	i	nt	nt
O=C(Nc1ccccn1)c1ccc(C(=O)c2ccccc2)cc1	i	i	i	9.0	13	i	11	4.7
COc1ccccc1C(=O)OCC(=O)N1CCC(Cc2ccccc2)CC1	i	i	i	i	i	i	nt	nt
Nc1cccc2cc(-c3ccccc3)oc12	i	i	i	5.3	i	i	6.5	5.6
CC(=O)C1=C(O)C(=O)N(c2ccc(O)cc2)C1c1ccccc1[N+](=O)[O-] (stereo not drawn)	i	i	i	i	i	i	nt	nt
Cc1nnc(CN(C)C(=O)c2cc(COc3ccc(F)cc3Cl)on2)o1	i	i	i	5.2	i	i	8.1	4.2
CCNc1nc(NCC)n2c(SCC(=O)Nc3ccccc3F)nnc2n1	i	i	i	4.5	i	i	i	i
Cc1ccc(OCc2cc(C(=O)N3CC4C[C@@H]5CC3C[C@H](C4)C5)no2)cc1C	i	i	i	5.2	11	i	i	3.6
CCNC(C(=O)c1c[nH]c2c(CC)cccc12)c1ccccc1 (stereo not drawn)	i	i	i	i	i	i	nt	nt
CC(C)c1ccc(NC(=O)c2ccc3snnc3c2)cc1	i	i	i	5.0	12	i	i	i
CC1(C)CC(NC(=O)c2ccc(Cl)cc2Cl)CC(C)(C)N1	i	i	i	i	i	i	nt	nt
